Screens: PubChem BioAssay, several laboratories
CD11b adhes enh – enhancers of CD11b/CD18 adhesion to fibrinogen, primary screen, K562 cells, luminescence | Integrin beta-2 (Homo sapiens) + Integrin alpha-M (Homo sapiens), P05107+P11215 | ATPlite luminescence | activation, % at 10 µM | hit rate 0.07% among 93,000 | AID 1499, 2009;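 active means 10 µM primary screen giving 50% or more activity, confirmed by 40% or more on retest at that dose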
Smad3 FoxH1 inh – Smad3/FoxH1 peptide binding inhibitors, primary screen, biochemical, TR-FRET; TR-FRET Smad3/Dy647-FoxH1 peptide binding, europium anti-His; inhibition, % at 25 µM; hit rate 0.29% among 88,000;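 active means compounds that reduce the energy-transfer binding signal between the protein and its labelled peptide by more than half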;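 further: 0% = Smad3 plus labelled peptide maximal FRET and 100% = peptide-only background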
Target sequence (P84022 whole entry, looked up): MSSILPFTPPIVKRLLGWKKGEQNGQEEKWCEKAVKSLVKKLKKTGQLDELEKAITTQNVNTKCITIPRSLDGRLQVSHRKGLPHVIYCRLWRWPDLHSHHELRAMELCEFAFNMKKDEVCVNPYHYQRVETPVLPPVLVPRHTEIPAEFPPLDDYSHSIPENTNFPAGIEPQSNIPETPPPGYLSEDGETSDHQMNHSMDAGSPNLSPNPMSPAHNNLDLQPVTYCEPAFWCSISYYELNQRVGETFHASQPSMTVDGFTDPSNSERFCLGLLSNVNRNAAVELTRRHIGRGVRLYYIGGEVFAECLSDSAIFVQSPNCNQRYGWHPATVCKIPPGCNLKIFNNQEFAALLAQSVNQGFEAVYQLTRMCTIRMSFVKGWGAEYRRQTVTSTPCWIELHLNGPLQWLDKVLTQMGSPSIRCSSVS
Phagocytosis inh – inhibitors of macrophage phagocytosis, primary screen, imaging, J774A.1 cells, IgG beads; J774A.1 macrophage IgG-bead phagocytosis; inhibition, % at 5 µM; hit rate 0.07% among 110,000;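 active means inhibition above the mean of the plate negative controls plus 5 SD, cut at about 13% in these data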;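 further: phagocytic index as fraction of beads internalized from green versus red external bead signal; plate controls were DMSO negative control for no effect and cytochalasin-D positive control for full effect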
MRP reversal – reversal of MRP1-mediated doxorubicin resistance, primary screen, H69AR cells, doxorubicin co-treatment; differential viability (reversal), % at 10 µM; AID 602, 2007; H69AR cells + 2 uM doxorubicin, CellTiter-Glo, 72 h; hit rate 0.04% among 85,000;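 active means viability drop by adding the cancer drug above about 55%, with treated viability meeting a 40% cutoff, limit read from the data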;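 further: viability without doxorubicin minus viability with 2 µM doxorubicin for each compound; larger differential means the compound sensitizes cells more to doxorubicin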
MRP-1 activ – H69AR viability gain despite doxorubicin, primary screen, MRP-1 activator project, H69AR cells, CellTiter-Glo | viability increase, % at 10 µM | hit rate 0.61% among 140,000 | viability rescue;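 active means viability gain under doxorubicin at or above a set limit, the compound median plus 3 SD, cut at about 4.7% in these data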;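 further: MRP-1 overexpressing cells given doxorubicin 25 µM after compound pretreatment; 18-22 h compound pretreatment then 72 h with doxorubicin before readout; 0% = doxorubicin-only wells and 100% = vehicle-treated cells without doxorubicin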
CD11b adhes inh – inhibitors of CD11b/CD18 adhesion to fibrinogen, primary screen, K562 cells, luminescence; ATPlite luminescence; Mn2+ added to activate the integrin; hit rate 0.54% among 93,000; inhibition, % at 10 µM;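 active means primary inhibition of 50% or more at 10 µM, then 40% or more on retest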
* hit, by the source's call; . = not tested or not shown; [ ] = dose if it differs, or a comment. Rows were chosen to be rich in hits. Some 1.2% of all compounds tested hit in one or more screens of this group.

SMILES | CD11b adhes enh | Smad3 FoxH1 inh | Phagocytosis inh | MRP reversal | MRP-1 activ | CD11b adhes inh
CC(O)(CS(=O)(=O)Cc1ccccc1)C(=O)Nc1cccc(C(F)(F)F)c1 (stereo unspecified) | . | . | . | . | 2 | .
O=C(CSc1ncn[nH]1)NCCC(c1ccccc1)c1ccccc1 | -3 | 10 | -4 | 3 | 9.8* | -17
COc1ccc(Cl)cc1NC(=O)CSc1nnc(COc2ccccc2)n1N | -2 | -7 | -1 | 20 | 7.8* | -48
Cc1nn(-c2cccc(Cl)c2)c2nc(C(F)(F)F)[nH]c(=O)c12 | -8 | . | -6 | . | -3 | 102*
CCOC(=O)Cc1csc(NC(=O)c2c(-c3ccccc3)noc2C)n1 | -1 | 2 | 1 | 7 | 4.9* | -5
CCNc1nc(NCC)nc(N(C)N)n1 | . | . | . | . | -1 | .
Cc1cc(Cl)c(S(=O)(=O)N2CCN(c3ccc(F)cc3)CC2)cc1OCC(=O)NC1CCCCC1 | -6 | 3 | 1 | -36 | -1 | 94*
Nc1nc(-c2ccc3ccccc3c2)cc(-c2cc(-c3ccc4ccccc4c3)nc(N)n2)n1 | . | -2 | . | . | . | .
COc1ccc(-c2nc(-c3cccc(C)c3)no2)cc1OC | . | -4 | . | -23 | 5.5* | .
COc1ccc(N(C)S(=O)(=O)c2cccc3cccnc23)c(OC)c1 | 54* | 7 | 2 | -24 | -3 | -2
CCCCCCCCCCCCCCCC[n+]1cccc2ccccc21 | -7 | . | 19 | . | -5 | 106*
CCOc1ccc2nc(SCC(=O)NC3CCCc4ccccc43)sc2c1 (stereo unspecified) | . | . | 70*[artifact] | . | -2 | .
CC(C)OCCCNC(=O)c1c(N)n(/N=C/c2cccs2)c2nc3ccccc3nc12 | 149* | . | 3 | . | -1 | 31
CCC(C)Nc1nc(CN2CCOCC2)nc2sc3c(c12)CCC3 (stereo unspecified) | -2 | . | -1 | . | -5 | 3
O=C1CC(N2CCC(O)(c3ccc(Br)cc3)CC2)C(=O)N1c1ccc(Cl)cc1 (stereo unspecified) | . | . | . | . | 6.3* | .
O=C(NCCc1ccc2c(c1)OCCO2)c1cc(F)cc(F)c1 | -4 | . | -5 | . | 4.7* | 43
CCOC(=O)c1cc(C#N)c(SCc2ccc(C#N)cc2)nc1C | . | 64*[fluorescence artefact?] | . | -13 | -2 | .
CCOC(=O)c1c(NC(=O)CSc2ncn[nH]2)sc(C)c1C | 0 | 1 | 0 | 5 | 15* | -6
CCc1nnc(NC(=O)c2ccc(S(=O)(=O)N3CCCCCC3)cc2)s1 | . | -13 | . | 1 | 5.4* | .
O=C(O)c1cc(N=Nc2ccc([N+](=O)[O-])cc2)ccc1O | . | 8 | . | . | . | .
CN(N=Nc1ccc([N+](=O)[O-])cc1)c1ccccc1 | . | . | -2 | . | 2 | .
Cc1ccc(NC(=O)CC2SC(=O)NC2=O)cc1 (stereo unspecified) | . | . | -3 | . | 2 | .
c1ccc(CCc2cccnc2)nc1 | . | 10 | . | . | . | .
O=c1[nH]c(N/N=C/c2ccccc2Br)nnc1-c1ccccc1 | . | . | -4 | . | 4.8* | .
CC(=O)c1cccc(NC(=O)N2CCC(c3nnc(SCC(N)=O)n3C)CC2)c1 | 4 | 1 | 0 | -11 | -1 | 2
SMILES | CD11b adhes enh | Smad3 FoxH1 inh | Phagocytosis inh | MRP reversal | MRP-1 activ | CD11b adhes inh
CCOC(=O)C(C(C)=O)C(c1ccc(OCCC(C)C)cc1)C(C(C)=O)C(=O)OCC (stereo unspecified) | . | 7 | . | -2 | -4 | .
CC1CCc2c(sc3nc(CSc4ncn[nH]4)[nH]c(=O)c23)C1 (stereo unspecified) | 0 | . | -8 | . | 18* | -8
CCc1ccc(-c2nc(CSCC(=O)N3CCN(c4ccccn4)CC3)c(C)o2)cc1 | . | 10 | . | -5 | -4 | .
CC1(C)[C@H]2CC[C@]1(C)[C@H](OC(=O)CSC#N)C2 | . | -5 | . | . | . | .
N#Cc1nc(COc2ccc(F)cc2)oc1N1CCC(Cc2ccccc2)CC1 | -6 | 6 | 0 | 8 | 5.3* | 1
CCn1nnc(NC(=O)c2ccc(-c3ccc(Cl)cc3)o2)n1 | 2 | 1 | 1 | 11 | -2 | -7
CCOC(=O)c1c(NC(=S)NC(=O)c2cnn(CC)c2)sc2c1CCC(C)C2 (stereo unspecified) | 157* | . | -2 | . | -6 | 5
O=C(CC1SC(=O)N(Cc2ccccc2)C1=O)Nc1nccs1 (stereo unspecified) | 0 | . | -4 | . | 12* | -2
C[C@H](CCC(=O)O)[C@H]1CC[C@@]2(C)[C@@H]3C(=O)C[C@H]4C(C)(C)[C@@H](O)CC[C@]4(C)[C@H]3C(=O)C[C@]12C | . | -11 | . | . | . | .
Cc1nn(C)c(C)c1NC(=O)CSc1nc(C2CC2)nc2c1cnn2-c1ccccc1 | . | -8 | . | 78* | -7 | .
C[C@@H](CCC(=O)O)C(=O)O | . | 8 | . | . | . | .
O=C1CNC(=S)N1c1nc(-c2ccccc2)cs1 | 10 | . | 3 | . | 4.8* | 3
CCOC(=O)c1[nH]c2cc(OC)c(OC)cc2c1N | -1 | 7 | 1 | 0 | 8.5* | 12
O=C(Nc1ccc(Cc2ccncc2)cc1)C1CCC(N2C(=O)C3C4C=CC(C4)C3C2=O)CC1 (stereo unspecified) | -4 | . | 0 | . | -2 | 22
Cc1nc(NC(=S)NC(=O)c2ccccc2)sc1C(=O)N(C)C | -2 | . | 0 | . | 7.7* | 1
O[C@@H]1[C@@H](OCc2ccccc2)OC[C@H](O)[C@H]1O | . | 14 | . | . | . | .
COc1cc(/C=N/NC(=O)C23CC4CC(CC(C4)C2)C3)cc(Br)c1O | . | . | . | . | 14* | .
Cc1ccc(-c2csc(NC(=O)C3=COCCO3)n2)cc1 | 8 | . | -10 | . | 2 | 3
Cc1nnc(NC(=O)c2ccco2)s1 | 2 | 0 | 0 | 0 | 5.6* | 8
N#C[C@H](c1ccccc1)N1CCCN([C@@H](C#N)c2ccccc2)C1c1ccccc1O (stereo partly specified) | . | 45 | . | . | . | .
O=[N+]([O-])c1ccc2ncccc2c1CCc1c([N+](=O)[O-])ccc2ncccc12 | . | 8 | . | . | . | .
COc1ccccc1Nc1ccc(S(=O)(=O)N2CCCCC2)cc1[N+](=O)[O-] | 0 | . | . | . | -2 | 9
O=C(OC1CCc2ccccc2C1=O)c1ccccc1O (stereo unspecified) | -3 | -2 | 2 | -8 | 14* | -4
Cc1cc(/C=C2\SC(=S)NC2=O)c(C)n1C | -6 | . | 1 | . | 5.5* | 9
